Results from PubChem BioAssay AID1159580 (chemical genetic matrix, 2015).
About 2,000 (36%) of roughly 5,500 compounds were called active. Another 18% or so got no clear call; they are omitted. Rule as the data show it: active = normalized growth mostly below about 0.91 (no sharp cut-off); inconclusive = no clear call, values can overlap the other calls; inactive = mostly above about 0.92. The list shows a part of the results.

Test: chemical genetic growth profiling, strain panel (AID 1159580);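 also: tested at 20 µM; growth read once vehicle control cultures reached saturation at 30 °C; 1 = growth at the plate median or of vehicle wells; lower values mean less growth of the strain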
Details: growth OD
[1] = S. cerevisiae deletion strains, locus YAL013W, strain DEP1, hits give low values
[2] = S. cerevisiae deletion strains, locus YBR229C, strain ROT2, hits give low values
[3] = S. cerevisiae deletion strains, locus YDL101C, strain DUN1, hits give low values
[4] = S. cerevisiae deletion strains, locus YDR150W, strain NUM1, hits give low values
[5] = S. cerevisiae deletion strains, locus YEL061C, strain CIN8, hits give low values
[6] = S. cerevisiae deletion strains, locus YGR078C, strain PAC10, hits give low values
[7] = S. cerevisiae deletion strains, locus YHR030C, strain SLT2, hits give low values
[8] = S. cerevisiae deletion strains, locus YHR087W, strain rtc3, hits give low values
[9] = S. cerevisiae deletion strains, locus YJL187C, strain SWE1, hits give low values
[10] = S. cerevisiae deletion strains, locus YJR043C, strain POL32, hits give low values
[11] = S. cerevisiae deletion strains, locus YJR075W, strain HOC1, hits give low values
[12] = S. cerevisiae deletion strains, locus YKL190W, strain CNB1, hits give low values
[13] = S. cerevisiae deletion strains, locus YLR039C, strain RIC1, hits give low values
[14] = S. cerevisiae deletion strains, locus YLR058C, strain SHM2 (second series), hits give low values
[15] = S. cerevisiae deletion strains, locus YLR085C, strain ARP6, hits give low values
[16] = S. cerevisiae deletion strains, locus YLR262C, strain YPT6, hits give low values
[17] = S. cerevisiae deletion strains, locus YML094W, strain GIM5, hits give low values
[18] = S. cerevisiae deletion strains, locus YMR219W, strain ESC1, hits give low values
[19] = S. cerevisiae deletion strains, locus YMR263W, strain SAP30, hits give low values
[20] = S. cerevisiae deletion strains, locus YMR307W, strain GAS1, hits give low values
[21] = S. cerevisiae deletion strains, locus YNL153C, strain GIM3, hits give low values
[22] = S. cerevisiae deletion strains, locus YNL298W, strain CLA4 (second series), hits give low values
[23] = S. cerevisiae deletion strains, locus YNL322C, strain KRE1, hits give low values
[24] = S. cerevisiae deletion strains, locus YNR030W, strain Alg12, hits give low values
[25] = S. cerevisiae deletion strains, locus YPL055C, strain LGE1, hits give low values
[26] = S. cerevisiae deletion strains, locus YPL241C, strain CIN2, hits give low values
[27] = S. cerevisiae deletion strains, locus YPR135W, strain CTF4, hits give low values
[28] = S. cerevisiae strains, strain wild type, hits give low values
[29] = S. cerevisiae deletion strains, locus YDL134C, strain PPH21, hits give low values
[30] = S. cerevisiae deletion strains, locus YNL128W, strain TEP1, hits give low values
[31] = S. cerevisiae deletion strains, locus YOL006C, strain TOP1, hits give low values
[32] = S. cerevisiae deletion strains, locus YGR229C, strain SMI1, hits give low values

Measured: normalized growth

NC(N)=NC(N)=Nc1cc(C(F)(F)F)cc(C(F)(F)F)c1
inactive: [1] 1 | [2] 0.999 | [3] 0.992 | [4] 0.998 | [5] 1.02 | [6] 0.995 | [7] 0.983 | [8] 0.99 | [9] 1 | [10] 1.01 | [11] 0.977 | [12] 1.01 | [13] 1.01 | [14] 1.01 | [15] 1.03 | [16] 1.01 | [17] 0.956 | [18] 1 | [19] 1.01 | [20] 0.963 | [21] 0.993 | [22] 0.988 | [23] 0.987 | [24] 1.01 | [25] 0.999 | [26] 1.12 | [27] 1 | [28] 1.01

NC(=NS(=O)(=O)c1cc(C(F)(F)F)cc(C(F)(F)F)c1)c1cccs1
inactive: [1] 0.975 | [2] 0.977 | S. cerevisiae deletion strains, locus YCL061C, strain MRC1, hits give low values 0.996 | [3] 0.994 | [29] 0.984 | [4] 0.969 | [5] 0.934 | [6] 0.963 | [7] 0.975 | [8] 1.01 | [9] 0.987 | [10] 0.957 | [14] 0.967 | [15] 0.928 | [17] 0.927 | [18] 0.982 | [19] 0.978 | [30] 1 | [21] 0.991 | [22] 0.933 | [23] 0.977 | [24] 0.942 | [31] 0.949 | [25] 0.9 | [26] 0.946 | [27] 0.877 | [28] 0.978
active: [11] 0.89 | [13] 0.561 | [16] 0.578

c1ccc2c3c([nH]c2c1)CNCC3
inactive: S. cerevisiae deletion strains, locus YBR021W, strain FUR4, hits give low values 1.01 | [2] 0.999 | S. cerevisiae deletion strains, locus YCL029C, strain bik1, hits give low values 1.02 | S. cerevisiae deletion strains, locus YDL035C, strain GPR1, hits give low values 0.991 | S. cerevisiae deletion strains, locus YDL074C, strain BRE1, hits give low values 1.01 | [3] 1.01 | S. cerevisiae deletion strains, locus YDL185W, strain tfp1, hits give low values 1.01 | S. cerevisiae deletion strains, locus YDL192W, strain arf1, hits give low values 0.997 | S. cerevisiae deletion strains, locus YDR101C, strain arx1, hits give low values 1.02 | [4] 1 | S. cerevisiae deletion strains, locus YDR162C, strain NBP2, hits give low values 0.965 | S. cerevisiae deletion strains, locus YDR318W, strain mcm21, hits give low values 0.979 | S. cerevisiae deletion strains, locus YDR388W, hits give low values 0.997 | S. cerevisiae deletion strains, locus YDR502C, strain sam2, hits give low values 1.01 | [5] 0.997 | S. cerevisiae deletion strains, locus YER110C, hits give low values 1 | S. cerevisiae deletion strains, locus YER155C, strain BEM2, hits give low values 1.01 | S. cerevisiae deletion strains, locus YER167W, strain BCK2, hits give low values 0.999 | S. cerevisiae deletion strains, locus YGL078C, strain dbp3, hits give low values 0.997 | S. cerevisiae deletion strains, locus YGL086W, strain mad1, hits give low values 1.02 | S. cerevisiae deletion strains, locus YGL248W, strain PDE1, hits give low values 0.994 | [6] 1 | S. cerevisiae deletion strains, locus YGR135W, strain pre9, hits give low values 0.97 | S. cerevisiae deletion strains, locus YGR252W, strain gcn5, hits give low values 0.906 | [7] 1 | S. cerevisiae deletion strains, locus YHR079C, strain IRE1 (second series), hits give low values 1.01 | S. cerevisiae deletion strains, locus YHR094C, strain hxt1, hits give low values 1 | S. cerevisiae deletion strains, locus YHR129C, strain ARP1, hits give low values 1.01 | S. cerevisiae deletion strains, locus YHR200W, strain rpn10, hits give low values 1 | S. cerevisiae deletion strains, locus YIL066C, strain RNR3, hits give low values 1 | S. cerevisiae deletion strains, locus YIL073C, strain SPO22, hits give low values 1.05 | S. cerevisiae deletion strains, locus YIL125W, strain kgd1, hits give low values 1.02 | S. cerevisiae deletion strains, locus YIR030C, strain dcg1, hits give low values 1.01 | S. cerevisiae deletion strains, locus YJL095W, strain BCK1, hits give low values 0.987 | S. cerevisiae deletion strains, locus YJL134W, strain LCB3, hits give low values 0.999 | S. cerevisiae deletion strains, locus YJL168C, strain set2, hits give low values 1 | S. cerevisiae deletion strains, locus YJL187C, strain SWE1 (second series), hits give low values 0.997 | [10] 1.01 | S. cerevisiae deletion strains, locus YKL009W, strain mrt4, hits give low values 1.01 | S. cerevisiae deletion strains, locus YKL068W, hits give low values 1 | S. cerevisiae deletion strains, locus YKL085W, strain MDH1 (second series), hits give low values 1 | S. cerevisiae deletion strains, locus YKL085W, strain MDH1, hits give low values 1 | [12] 1 | S. cerevisiae deletion strains, locus YKR001C, strain vps1, hits give low values 1.02 | [13] 1.01 | S. cerevisiae deletion strains, locus YLR058C, strain SHM2, hits give low values 0.985 | S. cerevisiae deletion strains, locus YLR102C, strain apc9, hits give low values 1 | [16] 0.993 | S. cerevisiae deletion strains, locus YLR268W, strain sec22, hits give low values 1.03 | S. cerevisiae deletion strains, locus YLR330W, strain CHS5, hits give low values 1.01 | S. cerevisiae deletion strains, locus YLR342W, strain FKS1 (second series), hits give low values 0.976 | S. cerevisiae deletion strains, locus YLR371W, strain rom2, hits give low values 1.02 | S. cerevisiae deletion strains, locus YLR418C, strain cdc73, hits give low values 0.96 | S. cerevisiae deletion strains, locus YML016C, strain PPZ1, hits give low values 0.997 | S. cerevisiae deletion strains, locus YML032C, strain rad52, hits give low values 0.966 | S. cerevisiae deletion strains, locus YML124C, strain tub3, hits give low values 0.996 | S. cerevisiae deletion strains, locus YMR078C, strain ctf18, hits give low values 1.02 | S. cerevisiae deletion strains, locus YMR223W, strain ubp8, hits give low values 0.972 | [19] 1 | [20] 1.02 | S. cerevisiae deletion strains, locus YNL067W, strain RPL9B, hits give low values 1 | [30] 1.01 | [21] 0.997 | S. cerevisiae deletion strains, locus YNL233W, strain BNI4, hits give low values 1 | S. cerevisiae deletion strains, locus YNL250W, strain rad50, hits give low values 1.01 | S. cerevisiae deletion strains, locus YNL271C, strain bni1, hits give low values 1.01 | S. cerevisiae deletion strains, locus YNL298W, strain CLA4, hits give low values 0.99 | S. cerevisiae deletion strains, locus YNL307C, strain MCK1, hits give low values 1.01 | S. cerevisiae deletion strains, locus YNR052C, strain pop2, hits give low values 0.971 | [31] 1.06 | S. cerevisiae deletion strains, locus YOL012C, strain htz1 0.744 | S. cerevisiae deletion strains, locus YOL147C, strain pex11, hits give low values 1 | S. cerevisiae deletion strains, locus YOR061W, strain CKA2, hits give low values 0.998 | S. cerevisiae deletion strains, locus YOR069W, strain VPS5, hits give low values 1 | S. cerevisiae deletion strains, locus YOR136W, strain idh2, hits give low values 1.02 | S. cerevisiae deletion strains, locus YOR144C, strain elg1, hits give low values 1.01 | S. cerevisiae deletion strains, locus YOR184W, strain ser1, hits give low values 1 | S. cerevisiae deletion strains, locus YOR316C, strain cot1, hits give low values 1.01 | [25] 0.983 | [26] 0.988 | S. cerevisiae deletion strains, locus YPR119W, strain clb2, hits give low values 1.01 | S. cerevisiae deletion strains, locus YPR141C, strain kar3, hits give low values 1.01 | S. cerevisiae deletion strains, locus YPR163C, strain tif3, hits give low values 1.01 | S. cerevisiae deletion strains, locus YPR167C, strain met16, hits give low values 0.992 | S. cerevisiae deletion strains, strain wtn01, hits give low values 1.03 | [28] 0.989

CN1CCCC12NCCc1c2[nH]c2ccccc12 (stereo unspecified)
inactive: [1] 0.993 | [2] 1 | [3] 1 | [4] 0.98 | [5] 0.998 | [6] 0.993 | [32] 0.997 | [7] 0.981 | [8] 0.986 | [10] 0.999 | [11] 0.973 | [13] 0.976 | [14] 0.987 | [15] 0.991 | [16] 0.976 | [17] 1.06 | [18] 1.01 | [19] 0.985 | [21] 1 | [22] 0.982 | [23] 1 | [24] 0.965 | [25] 1.01 | [26] 0.969 | [27] 1.03

c1ccc2c(c1)CCc1c-2[nH]c2ccccc12
active: [1] 0.641 | [2] 0.682 | [3] 0.62 | [29] 0.461 | [4] 0.704 | [5] 0.415 | [6] 0.732 | [32] 0.735 | [7] 0.137 | [8] 0.748 | [10] 0.751 | [11] 0.562 | [13] 0.162 | [14] 0.827 | [15] 0.109 | [16] 0.142 | [17] 0.467 | [18] 0.783 | [19] 0.634 | [21] 0.7 | [22] 0.23 | [23] 0.91 | [24] 0.418 | [31] 0.115 | [25] 0.322 | [26] 0.416 | [27] 0.294
